Reference: PubChem BioAssay AID623888 (Vanderbilt Specialized Chemistry Center, 2012)

Molecular target: Metabotropic glutamate receptor 3 (Rattus norvegicus) (UniProt P31422)
Assay: PubChem AID 623888
Conditions: HEK/GIRK rat mGlu3, thallium flux fluorescence, Schild, at 30 µM; % glutamate max: glutamate max response with compound, stronger effect = lower value; glutamate response, % max: at 100 µM (top of the series), compound 30 µM

Chain of Metabotropic glutamate receptor 3 (Rattus norvegicus) (P31422 whole entry, looked up): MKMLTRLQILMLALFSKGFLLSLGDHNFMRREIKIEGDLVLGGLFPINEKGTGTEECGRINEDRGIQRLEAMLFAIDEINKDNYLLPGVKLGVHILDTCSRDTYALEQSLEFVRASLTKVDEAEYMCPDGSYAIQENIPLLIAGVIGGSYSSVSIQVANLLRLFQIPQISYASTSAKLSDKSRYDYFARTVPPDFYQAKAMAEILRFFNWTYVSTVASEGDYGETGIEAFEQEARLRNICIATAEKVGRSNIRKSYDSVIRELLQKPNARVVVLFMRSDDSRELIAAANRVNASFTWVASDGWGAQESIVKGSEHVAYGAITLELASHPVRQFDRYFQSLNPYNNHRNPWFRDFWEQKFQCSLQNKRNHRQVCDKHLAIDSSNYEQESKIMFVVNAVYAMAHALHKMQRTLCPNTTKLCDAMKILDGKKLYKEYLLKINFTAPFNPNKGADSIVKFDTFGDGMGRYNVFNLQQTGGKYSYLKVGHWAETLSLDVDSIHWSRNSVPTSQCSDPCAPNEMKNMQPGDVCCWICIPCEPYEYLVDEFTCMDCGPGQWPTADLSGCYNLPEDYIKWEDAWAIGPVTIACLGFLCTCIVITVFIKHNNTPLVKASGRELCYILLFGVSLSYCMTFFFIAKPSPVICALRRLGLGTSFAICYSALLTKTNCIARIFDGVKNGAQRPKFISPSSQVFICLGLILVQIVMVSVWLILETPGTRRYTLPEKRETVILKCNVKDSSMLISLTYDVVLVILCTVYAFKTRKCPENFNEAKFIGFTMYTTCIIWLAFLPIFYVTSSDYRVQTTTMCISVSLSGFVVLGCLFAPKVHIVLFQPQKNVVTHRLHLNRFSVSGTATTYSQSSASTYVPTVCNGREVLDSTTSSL

COc1ccc(C#Cc2ccc(C(=O)N3CCC[C@@H](CO)C3)cc2)cc1
% glutamate max: 1.37% | glutamate response, % max: 2.62
